Shown is part of a subset that was picked to be rich in hits.
ROC1-CUL1 inh = inhibitors of human ROC1-CUL1 ubiquitin ligase activity | P62877+Q13616 | in vitro K48 di-Ub FRET, acceptor:donor ratio, 45 min | inhibition, % at 10 µM | hit rate 0.6% among 140,000; in the data active means inhibition above about 25%
Large screens that a line does not name were inactive.

COc1cc(OC)cc(N2C(=O)CSC23C(=O)Nc2ccccc23)c1 (configuration not stated)	none
O=C1C(Cl)=C(N2CCN(S(=O)(=O)c3ccc(Cl)cc3)CC2)C(=O)c2ccccc21	none
CCOc1cc(/C=C2/C(=O)NC(=S)N(c3ccc(F)cc3)C2=O)cc(Br)c1OCC(=O)OC	none
C=CCN1C(=O)S/C(=C/c2ccc(-c3cc(C(=O)O)ccc3C)o2)C1=O	none
CCOC(=O)N1CCc2c(sc(N)c2C(=O)c2ccccc2Cl)C1	none
CCOc1ccccc1N=c1ssc2c1-c1cc(C)ccc1NC2(C)C	none
CCN(CC)c1ccc(C=C2C(=O)N(c3ccccc3)C(=O)N(c3ccccc3)C2=O)cc1	none
CC(=O)Nc1ccc2c(c1)C1C=CCC1C(c1ccccc1F)N2 (configuration not stated)	none
O=C(Cc1ccccc1Cl)c1ccc(O)c(O)c1O	ROC1-CUL1 inh 101
Fc1ccc(-c2nnc3sc(/C=C/c4ccco4)nn23)cc1	ROC1-CUL1 inh 94.8
CCN=C1CC=CC=C(C(=O)/C=C/c2cccc(OC)c2OC)C1=O	none
CC(=O)c1ccccc1Sc1ccc(Cl)cc1	none
COc1c(Cl)cc2c(c1Cl)NC(=O)C(Cl)(Cl)C2=O	ROC1-CUL1 inh 46
O=C(NC1CC(=O)N(Cc2cccc3ccccc23)C1)C1CCOCC1 (configuration not stated)	none
Oc1cc(-n2cccn2)c(O)c2ccccc12	ROC1-CUL1 inh 42.1
CCN=C1CC=C(Br)C=C(C(=O)/C=C/c2ccc(C(F)(F)F)cc2)C1=O	none
COc1ccc(Cl)cc1/C=C1\C(=O)NC(=S)N(c2ccc(C)cc2C)C1=O	none
O=C1NC(=S)N(c2cccc(Br)c2)C(=O)/C1=C/c1ccccc1O	none
COC(=O)c1cccc(-c2ccc(/C=C3/C(=O)NN(c4ccc(C)cc4)C3=O)o2)c1	none
O=C1/C(=C/c2ccc(O)c(O)c2)Oc2ccccc21	ROC1-CUL1 inh 97
Cc1ccc(C(=O)Nc2ccc(N3C(=O)c4cccc([N+](=O)[O-])c4C3=O)cc2)cc1	none
O=[N+]([O-])c1ccc(N/N=C/c2cccn2-c2ccccc2)nc1	none
O=[N+]([O-])c1ccc2[nH]c(O)c(N=Nc3ccccc3[N+](=O)[O-])c2c1	none
COc1ccc(CCNC2CCN(c3ccc(C(=O)NCc4ccc5c(c4)OCO5)cc3)CC2)cc1	none
CCN1CCN(CCCNC(=O)c2ccc3c(c2)sc2nc(-c4ccc(C)cc4)cn23)CC1	none
O=C1NN(c2ccc(F)cc2)C(=O)/C1=C/c1ccccc1	none

Screening results as filed in PubChem.
